The full ranking holds about 33,000 sequences; the median of “E-score (-0.5 to 0.5)” is about -0.021, and the highest 2% start at about 0.32. Shown is part of a subset that was picked to be rich in the highest values.

The assay deals with T1, Zap1 (UniProt P47043).
T1 sequence: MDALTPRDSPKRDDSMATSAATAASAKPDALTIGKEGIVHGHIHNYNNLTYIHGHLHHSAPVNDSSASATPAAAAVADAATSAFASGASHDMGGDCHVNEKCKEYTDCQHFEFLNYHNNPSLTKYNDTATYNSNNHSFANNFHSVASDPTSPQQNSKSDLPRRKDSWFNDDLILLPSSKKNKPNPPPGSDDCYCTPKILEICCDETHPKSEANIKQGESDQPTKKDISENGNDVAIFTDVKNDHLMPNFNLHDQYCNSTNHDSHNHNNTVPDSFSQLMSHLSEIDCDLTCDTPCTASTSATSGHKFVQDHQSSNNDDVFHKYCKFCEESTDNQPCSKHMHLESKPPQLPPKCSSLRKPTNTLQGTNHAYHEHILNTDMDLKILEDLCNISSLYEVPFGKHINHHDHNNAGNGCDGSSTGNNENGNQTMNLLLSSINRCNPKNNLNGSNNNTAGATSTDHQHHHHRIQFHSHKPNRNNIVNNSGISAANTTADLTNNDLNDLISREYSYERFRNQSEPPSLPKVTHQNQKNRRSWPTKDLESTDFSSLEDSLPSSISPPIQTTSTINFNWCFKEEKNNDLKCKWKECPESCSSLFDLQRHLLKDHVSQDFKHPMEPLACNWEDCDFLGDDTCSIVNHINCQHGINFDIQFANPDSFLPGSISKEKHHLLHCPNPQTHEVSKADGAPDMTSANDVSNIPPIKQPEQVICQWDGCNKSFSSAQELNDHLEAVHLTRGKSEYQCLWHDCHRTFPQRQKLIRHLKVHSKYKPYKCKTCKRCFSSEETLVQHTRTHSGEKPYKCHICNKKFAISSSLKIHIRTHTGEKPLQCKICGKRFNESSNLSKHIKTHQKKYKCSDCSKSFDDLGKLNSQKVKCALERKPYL
In words: PBM E-score (8-mer binding enrichment) (E-score (-0.5 to 0.5)); higher = stronger / more preferred TF binding. Particulars: protein concentration: 200 nM; construct: GST-full length. The gist of the method: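 Yeast transcription factors carrying a GST tag, as full-length proteins or DNA-binding domains, were produced by PURExpress in vitro transcription/translation. About 100-200 nM protein was applied to universal all-10-mer Agilent arrays, double-stranded by primer extension on fresh or once-stripped slides. Bound protein was detected with fluorescent anti-GST, and scans were normalised with masliner. The Universal PBM Analysis Suite gave each ungapped eight-base word, pooled with its reverse complement, an E-score, a modified Wilcoxon-Mann-Whitney statistic.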
Turning to CAGACAGG, the “PBM E-score” value turned out to be -0.0636.

In the case of CCTTCACA, the “PBM E-score” value is 0.0885. The same measure for CCCCTGTA: 0.02; for CGAGGGGC: 0.0476; for AGGGGTAT: 0.258. The figure for AATTCGAG is -0.131; for AGGGTTTC it is 0.232. As to ACCCCCAA, the “PBM E-score” value came out at -0.0064.

For ATAGGTGA, the “PBM E-score” value was 0.0727. For the sequence AATTCCGT, the “PBM E-score” value is -0.0101. The same measure for GCGCACAC: -0.234.

For ATGGTAAA, the “PBM E-score” value was determined as 0.0888. The same measure for GGCGATCA: -0.283; for CTGCCAGA: -0.0969. The same measure for GGATACAA: 0.0969; for TACTATAA: 0.249; for CCGCGCGC: 0.0679. In the case of GAGAACTC, the “PBM E-score” value came out at -0.146. The same measure for TAAAGGAA: 0.00829. With GCAGGGTA, the “PBM E-score” value is 0.373. The same measure for CGTTATAC: -0.00572. With GAGTTCGA, the “PBM E-score” value was determined as 0.0349.

GCAGGTCA: the “PBM E-score” value is 0.194. In the case of ACAACCCC, the “PBM E-score” value is 0.321. With CTAGCGAA, the “PBM E-score” value worked out at -0.221. Consider ATCTAACC, for which the “PBM E-score” value came out at 0.226.

TTTCAAAA: the “PBM E-score” value amounted to 0.321.

As to ATGGCCAC, the “PBM E-score” value stood at 0.185.

For AGAGAATC, the “PBM E-score” value was -0.152. Take GCCATATA: the “PBM E-score” value stood at 0.0242. The same measure for GCCCACCA: -0.217; for GAGACCAC: 0.15. The same measure for CAAGGTAC: 0.357; for AGGACATG: -0.0235; for ACGGGTAG: 0.255.

Turning to AACAACAC, the “PBM E-score” value worked out at 0.151.

Take AACAGGGC: the “PBM E-score” value was -0.0745.

On to CAGGTTTA, for which the “PBM E-score” value was -0.0228. The figure for GCCACAAC is 0.212; for TCCATTCA it is 0.0213; for GGATACCA it is 0.17. Consider AGAACCCA, for which the “PBM E-score” value is 0.19.

On to ATCAGGGC, for which the “PBM E-score” value was -0.249. As for CACCACTG, the “PBM E-score” value turned out to be -0.0127. For the sequence AGTAACTC, the “PBM E-score” value was -0.0584. The same measure for GGTGGTAA: 0.274.

On to ATGACCAC, for which the “PBM E-score” value was determined as 0.289. The same measure for AGATATCT: 0.0317; for AGCAATGG: -0.133. On to GCCCAGAA, for which the “PBM E-score” value is -0.0621. In the case of CTACCCGA, the “PBM E-score” value was 0.25.

With AGTCTTAT, the “PBM E-score” value was found to be -0.115.

Regarding TCGGTTAA, the “PBM E-score” value is 0.274. The same measure for AGCAATGC: -0.0926; for CAGGCTAG: -0.141. Take AACTAAGA: the “PBM E-score” value came out at 0.0908. In the case of ACATAACC, the “PBM E-score” value is 0.454.

Turning to GGTACCCA, the “PBM E-score” value is 0.411. The figure for AAAGGTAC is 0.426.

AAGGGGGT: the “PBM E-score” value was -0.271. On to AATTCTAC, for which the “PBM E-score” value came out at 0.104. The figure for TGACCTCA is 0.333; for AAGGGGTC it is 0.264. For the sequence GGGGCTTA, the “PBM E-score” value was found to be -0.25. With GACTCTCC, the “PBM E-score” value amounted to -0.236. The figure for AGGGGTCA is 0.438. With AACCACAA, the “PBM E-score” value was found to be 0.34.

In the case of AAATACCA, the “PBM E-score” value stood at 0.129. The same measure for AGGGGTTG: 0.337; for GACAGCGA: -0.275. AGTTACGA: the “PBM E-score” value was 0.226.

On to TTTGAAAA, for which the “PBM E-score” value was 0.273.

In the case of CACCCGCA, the “PBM E-score” value was -0.0495. For the sequence CGAGGGTA, the “PBM E-score” value was 0.371.

CGATAACA: the “PBM E-score” value is 0.131. The figure for GTCGCGAA is -0.0334.

On to ACTAACCT, for which the “PBM E-score” value came to 0.318. The same measure for ATTGGTTC: 0.141. Take AACCTAGG: the “PBM E-score” value amounted to 0.232. As to CCATAAAC, the “PBM E-score” value is 0.0419. The figure for ACCTTTAC is 0.307. The figure for ACTCCTTG is 0.0145; for GGGTTGGA it is 0.16. In the case of CTGGCCGA, the “PBM E-score” value is -0.318. On to CGAGCGCC, for which the “PBM E-score” value stood at -0.202. Consider CAGGGTGA, for which the “PBM E-score” value was 0.313.

Take AGAAACTC: the “PBM E-score” value was -0.0693. ACGTGTAT: the “PBM E-score” value is -0.152. The same measure for CGTCATTA: -0.145; for AGCCCAAC: -0.0986; for GTATGATA: 0.14. The figure for GTAACCTA is 0.458; for ATTAATAC it is 0.344; for CATTAACG it is 0.0999.

Regarding GACAACTC, the “PBM E-score” value was -0.0129.

As to CCCCACGC, the “PBM E-score” value came out at -0.0232. The same measure for ACCCGTAC: 0.0183; for GAATAACA: 0.181; for AAGTTCAG: -0.0476. With GAAGGTAA, the “PBM E-score” value came to 0.319. The same measure for CGAGGTCA: 0.357; for AGCCTGAG: -0.0458.

On to GACTTAGC, for which the “PBM E-score” value is -0.317.

As to ATTATACC, the “PBM E-score” value came to 0.338. The same measure for AATAAGAA: 0.208; for GGGTCACC: 0.438; for CCCCAGGG: 0.319.

Consider AAACCCAT, for which the “PBM E-score” value amounted to 0.253. On to GATGGTTA, for which the “PBM E-score” value turned out to be 0.392. For GATTCTAA, the “PBM E-score” value was found to be -0.0858. The same measure for TCAACCAA: 0.118; for ACCCTGTA: 0.353. Consider ACGATGGA, for which the “PBM E-score” value is 0.00241. The same measure for ACCCCTCT: 0.174.

(Values after the supplement of paper PMC3334620.)
